# Screening data: PubChem BioAssay, Center for Chemical Genomics, University of Michigan
# This is one part of a sample in which hits are shown more often than they occur.
# Dicer inh: human Dicer pre-microRNA cleavage inhibition | Q9UPY3 | hit rate 6% among 47,000 | cat-ELCCA pre-miR-21 Dicer processing, chemiluminescence; hits give high values | z-score at 25 µM | AID 1347074; in the data active means z-score above about 3, passing the limit was not always enough;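 further: plate controls were vehicle for no effect and no enzyme for full effect; higher signal means more uncleaved substrate so more Dicer inhibition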
# * = called active by the depositor.
SMILES,Dicer inh
O=C1NC(c2ccccc2Cl)Nc2sc3c(c21)CCN(Cc1ccccc1)C3 (centres undefined),1.9
CC(C)CSc1ncnc2c1sc1nc3c(cc12)COC(C)(C)C3,-3.5
Cc1cc(N/C=C2\C(=O)c3c(sc(C)c3C)N(C)S2(=O)=O)nc(C)n1,3.6*
O=C(CN1C2=NCCN2c2ccccc21)c1ccc(F)cc1,-0.27
Cc1cc(C)nc(SCC(=O)Nc2c(C)n[nH]c2C)n1,0.71
COc1cc2nc3c4ccccc4n(C(C)C)c3nc2cc1OC,3.4*
CCOc1cc(C2C(C#N)=C(N)Oc3n[nH]c(C)c32)ccc1OCc1ccccc1Cl (centres undefined),-4.3
Cc1ccc(NC(=S)NN=C2CCCCCC2)c(C)c1,0.68
Clc1ccc(C2=Nn3c(CSc4ccccc4)nnc3SC2)cc1,-0.33
CSc1ccn(-c2nc(-c3ccccc3)sc2-c2ccccc2)c(=O)n1,-1.1
Nc1nonc1C(=O)NCCNCc1ccncc1,-1.7
O=S(=O)(NCCc1ccccn1)c1ccc(S(=O)(=O)N2CCOCC2)cc1,-0.01
COC(=O)C1CSCC/C1=N\Nc1ccc(Cl)cc1Cl (centres undefined),-1.1
CCNCC(=O)Nc1c(C)cccc1C,1.8
CCOC(=O)c1c(N)n(-c2cc(C)ccc2C)c2nc3ccccc3nc12,-3.1
Cc1ccc([N+](=O)[O-])c(NC(=O)NC(=O)c2c(Cl)cccc2Cl)c1C,-0.77
CC(C)CCC(C(N)=O)C1=NC(C)(C)Cc2ccccc21 (centres undefined),-0.38
COc1ccc2nc3c(cc2c1)c(=O)n(C)c1c3c(=O)n(-c2ccccc2)c(=O)n1-c1ccccc1,-0.73
CCOC(=O)NC(=S)NCCc1c[nH]c2ccccc12,1
Cc1ccc(S(=O)(=O)Nc2cccc3cccc(Br)c23)cc1,3.1*
CCOC(=O)C1=C(C)NC(=O)NC1c1ccc(N(C)C)c([N+](=O)[O-])c1 (centres undefined),-1.1
C=CC(=C)CC(NC)c1ccccc1 (centres undefined),1.5
Cc1cc(C)nc(SCC(=O)c2cccs2)n1,2.4
O=C1C(=O)N2C(=C1C(=O)N1CCOCC1)c1ccccc1CC21CCCC1,-1.1
CC1=C(C(=O)OCCOC(C)C)C(c2ccc3c(c2)OCO3)C2=C(CC(c3cccs3)CC2=O)N1 (centres undefined),-0.49
SMILES,Dicer inh
Cc1ccc(S(=O)(=O)Nc2nc3ccc(N)cc3s2)cc1,8*
Cc1csc2nc(CN3CCOCC3)[nH]c(=O)c12,-0.93
Nc1ncnc2c1ncn2CC(O)CO (centres undefined),6.8*
Cc1cc2n(n1)C(c1cc(Br)ccc1O)Nc1ccccc1-2 (centres undefined),4.6*
Cc1ccc(C)c(Nc2nc(-c3cccnc3)cs2)c1,3.3*
CC(C)S(=O)(=O)C/C(N)=N/OS(=O)(=O)c1ccc(Cl)cc1,-1.5
O=C(NCc1ccco1)Oc1ccccc1,1.2
Cc1cccc(C)c1OCC(O)CN1C(=O)NC(C)(C)C1=O (centres undefined),-0.53
COc1ccc(C2OC(=O)C(=O)/C2=C(\O)c2ccc(Cl)cc2)cc1 (centres undefined),-0.79
CN(C)c1ccc([N+](=O)[O-])c(N(C)C)c1C#N,1.4
CSc1cccc(N=Cc2cc(Cl)cc(Cl)c2OS(=O)(=O)c2ccc(C)cc2)c1,2.1
CS(=O)(=O)Nc1nc2n(n1)C(c1ccc(F)cc1)C=C(c1ccc(Cl)cc1)N2 (centres undefined),2.4
Oc1ccccc1-c1nc(/C=C/c2cccs2)nn1-c1ccccc1,3
NNC(=O)Nc1ccc(C(F)(F)F)cc1Cl,0.71
OC1CCSc2ccc(Cl)cc21 (centres undefined),-0.31
COCCCNC1=C(C#N)C(=O)NC(c2ccc(O)c(OC)c2)S1 (centres undefined),1.3
OCCSc1nnnn1-c1ccccc1,-1.3
Nc1ncnc(SCc2ccc(Cl)cc2)n1,-1.7
O=C1c2cccc3c([N+](=O)[O-])ccc(c23)C(=O)N1Cc1ccco1,1.6
COc1ccc(Br)cc1CNc1cc(C)cc(C)c1,3.6*
Cc1csc2c(=O)n(CCSc3ccc(Cl)cc3)c(=O)[nH]c12,3.1*
CCOC(=O)c1cc2n(n1)C(C(F)(F)F)CC(c1ccccc1)N2 (centres undefined),2.8
CCOc1c(C)nc(C)c(OCC)c1-c1cccc([N+](=O)[O-])c1,-1.7
N/C(=N\S(=O)(=O)c1ccc(Cl)cc1)N1CCSCC1,3.6*
Cc1ccc(Sc2c(C(=O)O)cnc3c2c(C)nn3C)cc1,-0.49
SMILES,Dicer inh
COc1cc(-n2c(CCc3nc(-c4ccc(Cl)cc4)no3)n[nH]c2=S)c(OC)cc1Cl,-0.93
CC1=C(C(N)=O)C(c2ccc(O)cc2)n2ncnc2N1 (centres undefined),0.66
O=C(Nc1cccc2cccnc12)C(Cl)(Cl)Cl,-0.2
O=c1[nH]ccc2c1c(=O)[nH]c1ccccc12,-1.3
CC(C)(C)NC(=O)c1nn2c(c1Br)NC(c1ccccc1)CC2C(F)(F)F (centres undefined),-0.07
CC1=NN(c2ccccc2)C(=O)/C1=C1/SC(C(=O)c2ccccc2)=NN1c1ccccc1,159
COc1ccccc1NC(=O)CSC1=NCCS1,4.2*
CC(C)(C)C(=O)NCCC1CC1(Cl)Cl (centres undefined),0.86
N#CC1=C(SCc2ccccc2)SC(c2ccc(O)c(O)c2)NC1=O (centres undefined),0.3
CC1CCc2c(sc3nnn(CC(=O)NCc4ccco4)c(=O)c23)C1 (centres undefined),1.7
COC(=O)c1sccc1Oc1ccc(C(F)(F)F)cc1NC(=O)NS(=O)(=O)c1ccc(C)cc1,-0.3
CCOC(=O)c1c(CSc2ccccc2)oc2ccc(O)c(CN(C)C)c12,2.5
COC(=O)C1=NOC2C(=O)N(c3ccc(F)cc3)C(=O)C12 (centres undefined),1.5
O=C1C(c2cccc([N+](=O)[O-])c2)=C(O)c2ccccc21,-0.42
CCOC(=O)c1ccc(-n2c(C)c3c(OCC)cccc(=O)c3c2C)cc1,3.6*
CCCCn1c(=O)oc2ccc(C)cc21,3.6*
Cc1ccc2c(c1)c1c(n2CC(O)CNCc2ccco2)CCCC1 (centres undefined),5*
COc1ccc(C2CC(=O)C3=C(C2)Nc2ccccc2NC3c2ccccc2)cc1 (centres undefined),3.5*
CCOC(=O)/C(C#N)=C/c1cccc(OC)c1OC,-0.61
C[C@H](Nc1ncnc2sc3c(c12)CCCC3)c1ccccc1,-1
CCOC(=O)c1cncc(C#CC(C)(C)O)c1,-0.74
COC(=O)c1scc2c(OC)cc(C(F)(F)F)nc12,0.71
CCOC(=O)CSc1nc(C)cc(C)c1C#N,-0.01
CCOC(=O)C1=C(C)N=C2SCCC(=O)N2C1/C=C/c1ccccc1 (centres undefined),-0.4
O=C(c1ccc(F)cc1)n1nccc1-c1csc(-c2ccccc2)n1,-0.03
SMILES,Dicer inh
Cn1c(=O)c2c(nc(Sc3ccccc3)n2Cc2ccc(Cl)cc2Cl)n(C)c1=O,1.3
O=C(CCc1nc(-c2ccc(Cl)cc2)no1)NNC(=S)NCCc1ccccc1,-0.17
O=C(COc1ncnc2cc(Cl)ccc12)c1ccc2c(c1)OCCCO2,1
CCN(CC)c1ccc(Nc2nc(-c3c(C)nc4ncccn34)cs2)cc1,4.1*
O=C(Nc1ccc(F)cc1F)Nc1cn(-c2ccccc2)nc1-c1ccccc1,-0.92
CCOC(=O)c1c(O)c2ccccc2[nH]c1=O,0.85
COc1ccc(C2CC(=O)C3=C(C2)NC(C)=C(C(=O)OC(C)C)C3c2ccc(F)cc2)cc1 (centres undefined),-0.25
COC(=O)c1ccc2c3c(onc13)-c1ccccc1C2=O,-1.1
Cc1nc(C)c(-c2ccn(S(=O)(=O)c3ccc(Cl)cc3)n2)o1,0.48
CCOC(=O)N1CCN(CC(O)COc2c(C)cc(C)cc2C)CC1 (centres undefined),3.3*
CCCCCCOC(=O)c1ccc(OC(=O)c2cncc(Br)c2)cc1,1.4
